Experimental data reported in ChEMBL document CHEMBL1961873, “Compounds: GSK PKIS; Assays: Nanosyn kinase panel” (2012).
Several values for one entry are separate records, joined by “and”; a condition that tells them apart may be missing. Equal values may be shown once.

These molecules were tested against Fibroblast growth factor receptor 4 (Homo sapiens) (UniProt P22455). Conditions: at 0.1 µM.
Fibroblast growth factor receptor 4 (Homo sapiens), sequence (P22455 22-802 limits assumed): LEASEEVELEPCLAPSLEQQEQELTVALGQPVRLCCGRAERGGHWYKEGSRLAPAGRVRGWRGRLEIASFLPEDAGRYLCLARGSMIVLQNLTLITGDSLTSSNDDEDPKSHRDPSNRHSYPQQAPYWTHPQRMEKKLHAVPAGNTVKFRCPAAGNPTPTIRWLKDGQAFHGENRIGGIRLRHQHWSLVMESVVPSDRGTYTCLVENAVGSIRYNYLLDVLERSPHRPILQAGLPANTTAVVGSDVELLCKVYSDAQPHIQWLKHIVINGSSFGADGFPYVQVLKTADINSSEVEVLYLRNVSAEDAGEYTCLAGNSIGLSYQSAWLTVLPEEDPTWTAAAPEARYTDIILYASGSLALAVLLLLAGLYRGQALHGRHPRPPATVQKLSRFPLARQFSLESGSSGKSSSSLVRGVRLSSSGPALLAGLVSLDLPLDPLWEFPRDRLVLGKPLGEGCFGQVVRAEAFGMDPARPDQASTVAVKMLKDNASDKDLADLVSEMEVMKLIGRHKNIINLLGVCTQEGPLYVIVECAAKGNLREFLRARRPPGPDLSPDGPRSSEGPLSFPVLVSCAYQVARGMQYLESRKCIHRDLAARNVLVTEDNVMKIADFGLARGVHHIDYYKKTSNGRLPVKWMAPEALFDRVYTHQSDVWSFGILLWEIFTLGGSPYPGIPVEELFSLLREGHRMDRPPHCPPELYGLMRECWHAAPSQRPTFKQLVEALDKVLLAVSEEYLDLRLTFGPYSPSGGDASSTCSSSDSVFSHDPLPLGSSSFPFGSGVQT

Row | Structure (SMILES) | inhibition
1 | CC1=C(C(=O)Nc2ccc3[nH]nc(C)c3c2)C(c2ccc(C(F)(F)F)cc2)CC(=O)N1 (configuration not stated) | -0.06%
2 | COc1cc(N2CCN(C(C)C)CC2)ccc1Nc1nc(Nc2cccc3ncccc23)c2cc[nH]c2n1 | 0.6%
3 | COc1cc(Nc2ncc(-c3ccccc3)o2)cc(OC)c1 | -1.24%
4 | COc1cccc(Nc2nccc(-c3cnn4ncccc34)n2)c1 | 1.56%
5 | O=C(Nc1n[nH]c2nnc(-c3cccnc3)cc12)C1CC1 | 2.02%
6 | CN1CCN(Cc2ccc(-c3cc4ncnc(Nc5ccc(OCc6cccc(F)c6)c(Cl)c5)c4s3)o2)CC1 | 0.04% and -5.98%
7 | CCCNc1cccc(-n2ncc3c(N/N=C/c4ccncc4)ncnc32)c1 | -1.49%
8 | CS(=O)(=O)Nc1ccc(-c2ccc3c(NC(=O)C4CC4)n[nH]c3c2)cc1 | -2.39%
9 | COc1cccc(-n2ncc3c(N/N=C/c4ccc(C(=O)NCCN(C)C)cc4)ncnc32)c1 | 0.01%
10 | O=C(O[C@H]1CN[C@H](C#Cc2cc3ncnc(Nc4ccc(OCc5cccc(F)c5)c(Cl)c4)c3s2)C1)N1CCOCC1 | 1.38%
11 | O=C(O[C@H]1CN[C@H](C#Cc2cc3ncnc(Nc4ccc5c(cnn5Cc5ccccc5)c4)c3s2)C1)N1CCOCC1 | 0.54%
12 | CCn1c(-c2nonc2N)nc2cncc(C(=O)NCCNC)c21 | 0.72%
13 | O=C(O[C@H]1CN[C@H](C#Cc2cc3ncnc(Nc4ccc5c(ccn5Cc5cc(F)ccc5F)c4)c3s2)C1)N1CCOCC1 | -1.92%
14 | c1ccc(-c2n[nH]cc2-c2ccnc(-c3ccc(OCCn4ccnc4)cc3)c2)nc1 | 1.45%
15 | COc1cc2c(cc1Nc1nc(Nc3cccc(F)c3C(N)=O)c3cc[nH]c3n1)N(C(=O)CN1CCN(C(C)C)CC1)CC2 | 1.09%
16 | CNC(=O)c1cncc(/C=C/c2ccccc2C)c1 | 0.55%

Row | Structure (SMILES) | inhibition
17 | N#Cc1cccc(Nc2ncc(-c3ccccc3)o2)c1 | -2.65%
18 | CCN1CCC(C(=O)Nc2n[nH]c3nnc(-c4cccc(F)c4F)cc23)CC1 | 1.8%
19 | Nc1nonc1-c1nc2cnccc2n1C1CC1 | 0.52% and -4.76%
20 | O=C1Nc2ccccc2/C1=C1\CCc2cc(O)ccc21 | -1.94%
21 | Fc1ccc(Nc2nccc(-c3c(-c4ccc(C(F)(F)F)cc4)nn4ncccc34)n2)cc1F | -0.65%
22 | CCS(=O)(=O)c1ccc(OC)c(Nc2ncc(-c3cccc(F)c3)o2)c1 | 5.31%
23 | OCCCNc1nccc(-c2c(-c3ccc(F)cc3)nn3cc(C(F)(F)F)ccc23)n1 | 1.17%
24 | CN(c1ccc(NC(=O)NCCN2CCOCC2)cc1)c1ccnc(Nc2ccc(CS(C)(=O)=O)cc2)n1 | 1.27%
25 | Nc1nccc(-c2c(-c3ccc(F)cc3)ncn2C2CCNCC2)n1 | -0.08% and 3.95%
26 | CC1(C)CC(n2cnc(-c3ccc(F)cc3)c2-c2ccnc(N)n2)CC(C)(C)N1 | -1.33%
27 | Cn1c(-c2nonc2N)nc2cnccc21 | -0.24%
28 | COc1ccc2ncn(-c3cc(O[C@H](C)c4ccccc4C(F)(F)F)c(C(N)=O)s3)c2c1 | 0.21%
29 | Cc1c2ccc(N(C)c3ccnc(Nc4cccc(S(N)(=O)=O)c4)n3)cc2nn1C | 2.26%
30 | CNC(=O)c1ncccc1Nc1nc(Nc2cc3c(cc2OC)CCCN3C(=O)CN(C)C)nc2[nH]ccc12 | 2.18%
31 | COC(=O)Nc1nc2cc(Oc3ccc(NC(=O)Nc4ccccc4)cc3)ccc2[nH]1 | 0.83%

The molecules below were run against Fibroblast growth factor receptor 4 (Homo sapiens) (UniProt P22455). Conditions: at 1 µM.

Row | Structure (SMILES) | inhibition
32 | CC1=C(C(=O)Nc2ccc3[nH]nc(C)c3c2)C(c2ccc(C(F)(F)F)cc2)CC(=O)N1 (configuration not stated) | 2.06%
33 | COc1cc(N2CCN(C(C)C)CC2)ccc1Nc1nc(Nc2cccc3ncccc23)c2cc[nH]c2n1 | 0.41%
34 | COc1cc(Nc2ncc(-c3ccccc3)o2)cc(OC)c1 | -0.29%
35 | COc1cccc(Nc2nccc(-c3cnn4ncccc34)n2)c1 | 1.33%
36 | O=C(Nc1n[nH]c2nnc(-c3cccnc3)cc12)C1CC1 | -0.33%
37 | CN1CCN(Cc2ccc(-c3cc4ncnc(Nc5ccc(OCc6cccc(F)c6)c(Cl)c5)c4s3)o2)CC1 | 0.2% and 1%
38 | CCCNc1cccc(-n2ncc3c(N/N=C/c4ccncc4)ncnc32)c1 | 3.38%
39 | CS(=O)(=O)Nc1ccc(-c2ccc3c(NC(=O)C4CC4)n[nH]c3c2)cc1 | 0.84%
40 | COc1cccc(-n2ncc3c(N/N=C/c4ccc(C(=O)NCCN(C)C)cc4)ncnc32)c1 | 4.18%
41 | O=C(O[C@H]1CN[C@H](C#Cc2cc3ncnc(Nc4ccc(OCc5cccc(F)c5)c(Cl)c4)c3s2)C1)N1CCOCC1 | -0.16%
42 | O=C(O[C@H]1CN[C@H](C#Cc2cc3ncnc(Nc4ccc5c(cnn5Cc5ccccc5)c4)c3s2)C1)N1CCOCC1 | 0.38%
43 | CCn1c(-c2nonc2N)nc2cncc(C(=O)NCCNC)c21 | 1.09%
44 | O=C(O[C@H]1CN[C@H](C#Cc2cc3ncnc(Nc4ccc5c(ccn5Cc5cc(F)ccc5F)c4)c3s2)C1)N1CCOCC1 | 1.82%
45 | c1ccc(-c2n[nH]cc2-c2ccnc(-c3ccc(OCCn4ccnc4)cc3)c2)nc1 | 4.5%
46 | COc1cc2c(cc1Nc1nc(Nc3cccc(F)c3C(N)=O)c3cc[nH]c3n1)N(C(=O)CN1CCN(C(C)C)CC1)CC2 | 1.15%
47 | CNC(=O)c1cncc(/C=C/c2ccccc2C)c1 | -0.62%

Row | Structure (SMILES) | inhibition
48 | N#Cc1cccc(Nc2ncc(-c3ccccc3)o2)c1 | 3.3%
49 | CCN1CCC(C(=O)Nc2n[nH]c3nnc(-c4cccc(F)c4F)cc23)CC1 | 1.49%
50 | Nc1nonc1-c1nc2cnccc2n1C1CC1 | 0.52% and -2.65%
51 | O=C1Nc2ccccc2/C1=C1\CCc2cc(O)ccc21 | 3.99%
52 | Fc1ccc(Nc2nccc(-c3c(-c4ccc(C(F)(F)F)cc4)nn4ncccc34)n2)cc1F | 3.24%
53 | CCS(=O)(=O)c1ccc(OC)c(Nc2ncc(-c3cccc(F)c3)o2)c1 | 17.6%
54 | OCCCNc1nccc(-c2c(-c3ccc(F)cc3)nn3cc(C(F)(F)F)ccc23)n1 | 0.98%
55 | CN(c1ccc(NC(=O)NCCN2CCOCC2)cc1)c1ccnc(Nc2ccc(CS(C)(=O)=O)cc2)n1 | 1.61%
56 | Nc1nccc(-c2c(-c3ccc(F)cc3)ncn2C2CCNCC2)n1 | -0.1% and 1.64%
57 | CC1(C)CC(n2cnc(-c3ccc(F)cc3)c2-c2ccnc(N)n2)CC(C)(C)N1 | 2.01%
58 | Cn1c(-c2nonc2N)nc2cnccc21 | 1.93%
59 | COc1ccc2ncn(-c3cc(O[C@H](C)c4ccccc4C(F)(F)F)c(C(N)=O)s3)c2c1 | 3.29%
60 | Cc1c2ccc(N(C)c3ccnc(Nc4cccc(S(N)(=O)=O)c4)n3)cc2nn1C | 26.4%
61 | CNC(=O)c1ncccc1Nc1nc(Nc2cc3c(cc2OC)CCCN3C(=O)CN(C)C)nc2[nH]ccc12 | 0.76%
62 | COC(=O)Nc1nc2cc(Oc3ccc(NC(=O)Nc4ccccc4)cc3)ccc2[nH]1 | -0.59%
